Values joined by “and” are separate entries in the source; they are usually repeats but may differ in a detail not shown here. Equal entries are not always repeated. Records with an inconclusive call do not appear. Active and inactive are the calls of the source. Unless noted, calls follow the shape of the dose curve; as a rule, active = well fitted curve in the direction sought with a large enough effect in the repeat runs; inconclusive = weak or mixed curves; inactive = no such curve, though single readings can be large; an effect the other way counts as inactive or inconclusive.
Tests used:
[1] = target: Estrogen receptor (Homo sapiens) (UniProt P03372); assay: qHTS assay to identify small molecule antagonists of the estrogen receptor alpha (ER-alpha) signaling pathway using the BG1 cell line in the presence of 0.1 nM 17-beta-estradiol (AID 1259244); also: potency is read from the fitted curve at half-maximal effect; nearly all actives have a fitted effect of over 50% in size
In short: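 Compounds were tested against 0.1 nM (final) 17beta-estradiol in VM7Luc4E2 cells, which express full-length ER-alpha and an ERE-luciferase reporter; luminescence was recorded following 22 h exposure.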

[2] = qHTS assay to identify small molecule HDAC inhibitors - cell viability counter screen (AID 1259365); also: series mostly up to about 92 µM; % is scaled to controls: 0 for no effect and ±100 for the full control effect; nearly all actives have a fitted effect of over 50% in size
In short: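 HCT-116 wild-type, overnight attachment; 2hr drug exposure, 37C; CellTiter-Glo luminescent ATP readout after 30min RT.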

[3] = qHTS assay to identify small molecule agonists of the estrogen receptor beta (ER-beta) signaling pathway - cell viability counter screen (AID 1259380); also: nearly all actives have a fitted effect of over 30% in size; also: potency is read from the fitted curve at half-maximal effect; as to activity change, negative = cytotoxicity: % is scaled to controls: 0 for no effect and ±100 for the full control effect
In short: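 Measured: luminescence from CellTiter-Glo after 30 min at room temperature, added to wells already read for the LiveBLAzer FRET reporter (2 hr substrate); ER-beta-UAS-bla HEK293T cells had 16 hr compound treatment at 37C, 5% CO2.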

[4] = target: Estrogen receptor (Homo sapiens) (UniProt P03372); assay: qHTS assay to identify small molecule agonists of the estrogen receptor alpha (ER-alpha) signaling pathway in the presence of an antagonist (AID 1259383; calls by dose curve; also: top concentration of the series differs between compounds; % is scaled to controls: 0 for no effect and ±100 for the full control effect; nearly all actives have a fitted effect of over 15% in size)
In short: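 Quantitative HTS confirmation: compounds titrated at 15 concentrations onto estrogen-deprived VM7Luc4E2 cells carrying a four-ERE luciferase construct, with ICI-182,780 present at 10.0nM final. Signal is luminescence after 22hr exposure.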

[5] = qHTS assay to identify small molecule agonists of the estrogen receptor alpha (ER-alpha) signaling pathway in the presence of an antagonist - cell viability counter screen (AID 1259386);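 also: cells exposed to compounds for 22 h at 37 °C before the viability read; nearly all actives have a fitted effect of over 30% in size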; also: potency is read from the fitted curve at half-maximal effect
In short: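 The test measures whether compounds kill ER-alpha reporter cells (VM7Luc4E2) under antagonist co-treatment (ICI-182,780, 10.0nM). Fluorescence from CellTiter-Fluor is read after a 22hr exposure.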

[6] = target: Progesterone receptor (Homo sapiens) (UniProt P06401); assay: qHTS assay to identify small molecule agonists of the progesterone receptor (PR) signaling pathway (AID 1346784; calls by dose curve; also: % is scaled to controls: 0 for no effect and ±100 for the full control effect; nearly all actives have a fitted effect of over 30% in size)
In short: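 Fluorescence from LiveBLAzer B/G FRET substrate cleavage (2 hr, RT) reported PR activation in PR-UAS-bla HEK 293T cells treated 16 hr at 37C/5% CO2 with compounds; medium contained 2% charcoal-stripped FBS.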

[7] = qHTS assay to identify small molecule phospholipidosis (PLD) inducers (AID 1259344; active = well fitted curve in the direction sought with a large enough effect; an effect the other way counts as inactive or inconclusive; also: % is scaled to controls: 0 for no effect and ±100 for the full control effect)
In short: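 Phospholipid accumulation was scored by imaging: fixed, Hoechst-counterstained HepG2 cells stained with LipidTOX Red after 24 h compound exposure at 37 C. Read-outs were pit count and pit intensity per well or per cell, with amiodarone and DMSO controls.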

[8] = qHTS assay to identify small molecule HDAC inhibitors (AID 1259364);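 also: wild-type HCT-116 cells with endogenous class I/II HDAC activity; top concentration of the series differs between compounds; % is scaled to controls: 0 for no effect and ±100 for the full control effect; nearly all actives have a fitted effect of over 45% in size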
In short: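 Screening used wild-type human colon HCT-116 cells incubated overnight, dosed with compounds for 2 hours, and assayed with a homogeneous luminogenic HDAC I/II reagent for 30 minutes at room temperature.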

[9] = qHTS assay to identify small molecule agonists of the sonic hedgehog signaling (Shh) pathway (AID 1259368; calls by dose curve;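 also: NIH/3T3-derived 3T3Gli1-Luc cells carrying a stable Gli1-driven firefly luciferase reporter; series mostly up to about 92 µM; % is scaled to controls: 0 for no effect and ±100 for the full control effect; nearly all actives have a fitted effect of over 15% in size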)
In short: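 Hedgehog pathway agonism scored by increased firefly luciferase luminescence in 3T3Gli1-Luc cells treated 24 hr at 37 C; detection used a 30 min room-temperature reagent incubation.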

[10] = qHTS assay to identify small molecule antagonists of the sonic hedgehog signaling (Shh) pathway (AID 1259369; calls by dose curve; also: nearly all actives have a fitted effect of over 45% in size; also: potency is read from the fitted curve at half-maximal effect)
In short: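 NIH/3T3 stable Gli1-Luc clone, 2,000 cells/well, 4hr settle; cpd + conditioned medium 24hr; Luc reagent 30min RT; luminescence.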

[11] = target: Androgen receptor (Homo sapiens) (UniProt P10275); assay: qHTS assay to identify small molecule agonists of the androgen receptor (AR) signaling pathway in the presence of an antagonist (AID 1259381; calls by dose curve; also: % is scaled to controls: 0 for no effect and ±100 for the full control effect; nearly all actives have a fitted effect of over 15% in size)
In short: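 Luminescent ONE-Glo read, 30min at room temperature, follows 16hr compound exposure (15 concentrations) of MDA-kb2 cells at 37C, 0% CO2, with nilutamide added at 3.0uM final.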

[12] = qHTS assay to identify small molecule antagonists of the estrogen receptor beta (ER-beta) signaling pathway - cell viability counter screen (AID 1259382); also: nearly all actives have a fitted effect of over 55% in size; also: potency is read from the fitted curve at half-maximal effect
In short: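 Readout: luminescence, CellTiter-Glo, same wells as bla assay. System: ER-beta-UAS-bla GripTite HEK293T, 2% charcoal-stripped FBS. Exposure: compounds plus 1nM 17-beta-estradiol, 16 hr, 37C.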

[13] = qHTS assay to identify small molecule agonists of the sonic hedgehog signaling (Shh) pathway - cell viability counter screen (AID 1259366); also: nearly all actives have a fitted effect of over 50% in size; also: potency is read from the fitted curve at half-maximal effect
In short: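 Compounds in DMSO were pin-transferred onto 3T3 Gli1-Luc cells that had settled 4hr; plates then stood 24hr at 37C and 5% CO2. One hour before the end, CellTiter-Fluor was added and fluorescence recorded.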

[14] = qHTS assay to identify small molecule agonists or antagonists of the thyroid stimulating hormone receptor (TSHR) signaling pathway - wild type cell line counter screen (AID 1259384; calls by dose curve; also: % is scaled to controls: 0 for no effect and ±100 for the full control effect)
In short: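 Counter screen in untransfected Hek293: compounds (15-point titration, triplicate) plus phosphodiesterase inhibitor Ro20-1724 added after 18 h plating; 30 min RT. Intracellular cAMP via competitive d2/cryptate immunoassay, 1 h incubation.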

[15] = target: Thyrotropin receptor (Homo sapiens) (UniProt P16473); assay: qHTS assay to identify small molecule antagonists of the thyroid stimulating hormone receptor (TSHR) signaling pathway (AID 1259385; calls by dose curve; also: % is scaled to controls: 0 for no effect and ±100 for the full control effect; nearly all actives have a fitted effect of over 20% in size)
In short: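 Antagonist mode: compound-treated TSHR-expressing HEK293 cells were stimulated with 1.5 ng/mL TSH (final) in presence of Ro20-1724 for 30 min at RT. HTRF cAMP detection after 1 h; each compound tested at 15 concentrations, triplicate.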

[16] = target: Progesterone receptor (Homo sapiens) (UniProt P06401); assay: qHTS assay to identify small molecule antagonists of the progesterone receptor (PR) signaling pathway (AID 1346795; active = well fitted inhibition curve with a large enough effect in the signal ratio in the repeat runs, not every such curve was filed as active; the % refers to the signal ratio; also: potency is read from the fitted curve at half-maximal effect)
In short: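 Fluorescence intensity measured 2 hr after adding beta-lactamase FRET substrate to PR-UAS-bla HEK293T cells that had been co-treated 16 hr with compound and 1 nM R5020 (final concentration) in 2% charcoal-stripped FBS.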

[17] = qHTS assay to identify small molecule antagonists of the sonic hedgehog signaling (Shh) pathway - cell viability counter screen (AID 1259367); also: nearly all actives have a fitted effect of over 55% in size; also: potency is read from the fitted curve at half-maximal effect
In short: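 Viability was read by CellTiter-Fluor fluorescence in the same wells, reagent added 23 hr into compound treatment and incubated 1 hr at 37C. The 3T3 Gli1-Luc reporter cells (2,000/well) received conditioned medium after compound and ran 24 hr.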

[18] = qHTS assay to identify small molecule agonists of the androgen receptor (AR) signaling pathway in the presence of an antagonist - cell viability counter screen (AID 1259379); also: nearly all actives have a fitted effect of over 25% in size; also: potency is read from the fitted curve at half-maximal effect
In short: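 MDA-kb2 viability measured by CellTiter-Fluor fluorescence in the same wells as the luciferase signal; nilutamide 3.0uM final; 15-point compound titration; 16 hr at 37C.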

[19] = target: Estrogen receptor beta (Homo sapiens) (UniProt Q92731); assay: qHTS assay to identify small molecule agonists of the estrogen receptor beta (ER-beta) signaling pathway (AID 1259377; active = well fitted activation curve with a large enough effect in the signal ratio in the repeat runs, not every such curve was filed as active; the % refers to the signal ratio; also: % is scaled to controls: 0 for no effect and ±100 for the full control effect)
In short: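 qHTS in ER-beta-UAS-bla HEK293T cells: 6 hr settling, then 16 hr compound at 37C, then LiveBLAzer substrate 2 h at RT before fluorescence reading.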

[20] = target: Estrogen receptor beta (Homo sapiens) (UniProt Q92731); assay: qHTS assay to identify small molecule antagonists of the estrogen receptor beta (ER-beta) signaling pathway (AID 1259378; active = well fitted inhibition curve with a large enough effect in the signal ratio in the repeat runs, not every such curve was filed as active; the % refers to the signal ratio; also: potency is read from the fitted curve at half-maximal effect)
In short: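 Antagonist mode: compounds added to beta-lactamase reporter HEK293T ER-beta-UAS cells stimulated with E2 (1nM final), 16 hr at 37C. LiveBLAzer B/G FRET substrate, 2 hours room temperature, fluorescence read-out.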

Chain of Progesterone receptor (Homo sapiens) (P06401 whole entry, looked up): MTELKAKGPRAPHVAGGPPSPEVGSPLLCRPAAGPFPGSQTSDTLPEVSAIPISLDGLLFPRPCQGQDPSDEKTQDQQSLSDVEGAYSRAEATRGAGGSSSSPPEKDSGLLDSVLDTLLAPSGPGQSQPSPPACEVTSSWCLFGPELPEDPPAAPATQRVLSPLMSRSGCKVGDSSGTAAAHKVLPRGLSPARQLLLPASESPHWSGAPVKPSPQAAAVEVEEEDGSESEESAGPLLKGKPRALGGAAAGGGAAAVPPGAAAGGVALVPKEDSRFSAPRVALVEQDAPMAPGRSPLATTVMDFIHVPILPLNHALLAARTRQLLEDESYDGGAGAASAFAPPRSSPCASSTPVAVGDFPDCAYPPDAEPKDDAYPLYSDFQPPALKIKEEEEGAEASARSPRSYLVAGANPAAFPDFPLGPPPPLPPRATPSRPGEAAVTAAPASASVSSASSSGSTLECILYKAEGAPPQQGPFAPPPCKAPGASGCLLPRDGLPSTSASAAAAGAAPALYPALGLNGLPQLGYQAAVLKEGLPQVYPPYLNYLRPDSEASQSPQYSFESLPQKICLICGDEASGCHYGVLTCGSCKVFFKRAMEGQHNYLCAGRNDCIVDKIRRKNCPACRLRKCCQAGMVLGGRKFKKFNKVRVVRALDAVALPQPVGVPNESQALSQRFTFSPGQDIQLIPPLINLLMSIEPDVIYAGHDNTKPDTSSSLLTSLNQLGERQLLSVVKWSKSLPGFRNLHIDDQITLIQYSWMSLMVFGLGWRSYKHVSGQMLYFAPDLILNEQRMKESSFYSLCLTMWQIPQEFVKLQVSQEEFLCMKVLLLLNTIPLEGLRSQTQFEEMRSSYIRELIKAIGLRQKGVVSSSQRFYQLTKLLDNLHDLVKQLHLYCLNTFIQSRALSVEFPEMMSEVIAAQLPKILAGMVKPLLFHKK
Chain of Androgen receptor (Homo sapiens) (P10275 whole entry, looked up): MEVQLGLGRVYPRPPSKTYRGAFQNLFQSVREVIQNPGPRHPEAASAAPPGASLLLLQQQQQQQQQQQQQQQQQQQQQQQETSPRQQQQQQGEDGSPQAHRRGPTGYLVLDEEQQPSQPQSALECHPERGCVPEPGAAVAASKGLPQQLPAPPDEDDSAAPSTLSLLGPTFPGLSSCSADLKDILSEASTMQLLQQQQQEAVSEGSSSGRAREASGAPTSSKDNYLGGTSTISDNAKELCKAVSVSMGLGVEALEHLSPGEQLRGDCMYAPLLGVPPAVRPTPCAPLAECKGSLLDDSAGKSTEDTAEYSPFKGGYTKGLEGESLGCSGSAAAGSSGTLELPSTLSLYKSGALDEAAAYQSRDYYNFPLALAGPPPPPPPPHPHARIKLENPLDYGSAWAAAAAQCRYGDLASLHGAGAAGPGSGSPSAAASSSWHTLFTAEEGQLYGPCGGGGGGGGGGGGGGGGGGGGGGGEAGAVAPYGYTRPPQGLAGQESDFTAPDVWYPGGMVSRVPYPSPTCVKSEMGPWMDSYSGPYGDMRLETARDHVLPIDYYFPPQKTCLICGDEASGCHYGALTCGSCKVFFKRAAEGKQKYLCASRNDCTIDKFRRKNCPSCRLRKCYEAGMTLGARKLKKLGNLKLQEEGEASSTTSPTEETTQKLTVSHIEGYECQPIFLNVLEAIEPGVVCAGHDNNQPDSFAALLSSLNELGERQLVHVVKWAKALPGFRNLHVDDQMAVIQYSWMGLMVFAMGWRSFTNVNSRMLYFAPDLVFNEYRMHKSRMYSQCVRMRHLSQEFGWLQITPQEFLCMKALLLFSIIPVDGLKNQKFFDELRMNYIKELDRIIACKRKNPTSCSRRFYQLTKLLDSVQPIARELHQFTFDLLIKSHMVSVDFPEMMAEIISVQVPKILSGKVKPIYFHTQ
Chain of Estrogen receptor (Homo sapiens) (P03372 whole entry, looked up): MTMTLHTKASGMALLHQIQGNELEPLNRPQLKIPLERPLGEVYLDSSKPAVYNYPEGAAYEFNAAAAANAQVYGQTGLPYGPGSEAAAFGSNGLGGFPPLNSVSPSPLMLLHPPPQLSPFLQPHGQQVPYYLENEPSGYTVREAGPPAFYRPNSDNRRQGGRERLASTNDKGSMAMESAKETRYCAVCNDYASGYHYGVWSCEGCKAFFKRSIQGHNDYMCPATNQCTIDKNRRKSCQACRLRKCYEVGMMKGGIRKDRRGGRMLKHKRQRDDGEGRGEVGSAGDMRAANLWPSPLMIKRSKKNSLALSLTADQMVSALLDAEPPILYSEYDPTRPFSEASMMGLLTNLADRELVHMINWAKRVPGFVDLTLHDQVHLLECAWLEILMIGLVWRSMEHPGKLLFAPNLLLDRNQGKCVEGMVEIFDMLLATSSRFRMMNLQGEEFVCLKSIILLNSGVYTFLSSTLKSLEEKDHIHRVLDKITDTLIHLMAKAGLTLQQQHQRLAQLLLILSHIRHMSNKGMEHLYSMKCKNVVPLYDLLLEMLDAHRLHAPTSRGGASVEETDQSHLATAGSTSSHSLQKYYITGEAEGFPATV
Chain of Estrogen receptor beta (Homo sapiens) (Q92731 whole entry, looked up): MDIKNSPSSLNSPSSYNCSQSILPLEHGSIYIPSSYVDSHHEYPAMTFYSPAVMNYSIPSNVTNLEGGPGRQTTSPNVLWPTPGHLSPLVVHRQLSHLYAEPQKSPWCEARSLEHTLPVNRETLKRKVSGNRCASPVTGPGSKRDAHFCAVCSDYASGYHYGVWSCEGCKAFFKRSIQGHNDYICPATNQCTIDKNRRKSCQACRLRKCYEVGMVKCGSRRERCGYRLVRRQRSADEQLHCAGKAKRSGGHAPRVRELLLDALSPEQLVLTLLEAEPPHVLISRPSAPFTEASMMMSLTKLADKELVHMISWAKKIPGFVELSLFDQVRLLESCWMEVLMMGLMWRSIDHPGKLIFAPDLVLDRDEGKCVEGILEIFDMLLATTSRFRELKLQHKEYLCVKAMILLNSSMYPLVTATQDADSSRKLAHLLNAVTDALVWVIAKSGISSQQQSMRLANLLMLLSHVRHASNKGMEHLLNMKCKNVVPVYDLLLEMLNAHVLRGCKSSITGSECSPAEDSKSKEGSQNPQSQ
Chain of Thyrotropin receptor (Homo sapiens) (P16473 whole entry, looked up): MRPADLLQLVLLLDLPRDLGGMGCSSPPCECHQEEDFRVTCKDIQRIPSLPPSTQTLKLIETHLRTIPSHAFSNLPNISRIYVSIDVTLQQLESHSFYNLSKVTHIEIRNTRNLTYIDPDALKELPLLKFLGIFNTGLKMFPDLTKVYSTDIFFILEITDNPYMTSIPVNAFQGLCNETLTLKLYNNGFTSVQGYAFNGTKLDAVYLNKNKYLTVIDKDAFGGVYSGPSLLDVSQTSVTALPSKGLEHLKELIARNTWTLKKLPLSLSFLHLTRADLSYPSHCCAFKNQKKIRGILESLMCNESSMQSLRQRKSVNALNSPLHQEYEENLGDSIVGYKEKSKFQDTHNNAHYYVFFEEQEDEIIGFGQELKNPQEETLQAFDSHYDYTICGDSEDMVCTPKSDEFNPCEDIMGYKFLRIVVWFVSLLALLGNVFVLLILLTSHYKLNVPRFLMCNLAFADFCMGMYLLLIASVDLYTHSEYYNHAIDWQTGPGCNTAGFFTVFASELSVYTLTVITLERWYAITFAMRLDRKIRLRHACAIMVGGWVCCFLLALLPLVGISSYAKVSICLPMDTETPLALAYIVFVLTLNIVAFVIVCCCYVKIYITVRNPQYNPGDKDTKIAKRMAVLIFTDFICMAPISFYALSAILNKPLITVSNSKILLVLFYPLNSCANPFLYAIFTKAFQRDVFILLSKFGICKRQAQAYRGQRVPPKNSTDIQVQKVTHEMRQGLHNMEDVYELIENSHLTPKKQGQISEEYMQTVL

O=Nc1ccc(NO)cc1
inactive: Potency [2] | Potency [3] | Potency [4] | Potency [5] | outcome [6]
active: Potency [1] 50.5 µM

Nc1ccc2cc3ccc(N)cc3nc2c1
inactive: Potency [7] | Potency [8] | Potency [9] | Potency [10] | Potency [11] | Potency [12] | outcome [6]
active: Potency [3] 2.37 µM

C[n+]1c2cc(N)ccc2cc2ccc(N)cc21 (tested in a mixture with another compound)
inactive: Potency [7] | Potency [8] | Potency [2] | Potency [9] | Potency [11]
active: Potency [3] 11.9 µM

Oc1c(Br)cc(Br)c2cccnc12
active: Potency [13] 7.5 µM | Potency [10] 2.37 µM | Potency [3] 1.19 µM | Potency [16] 2.66 µM
inactive: Potency [7] | Potency [8] | Potency [2] | Potency [4] | outcome [14] | Potency [15] | Potency [5]

c1cc(OCC2CO2)cc(OCC2CO2)c1 (stereo not given)
inactive: Potency [2] | Potency [9] | Potency [18] | Potency [3] | Potency [11] | Potency [12] | Potency [4] | outcome [14] | Potency [15]
active: Potency [1] 48.2 µM | Potency [13] 21.5 µM | Potency [17] 60.6 µM | Potency [10] 19.2 µM

O=C1c2c(O)ccc(O)c2C(=O)c2c(NCCNCCO)ccc(NCCNCCO)c21
active: Potency [13] 21.1 µM | Potency [17] 23.7 µM | Potency [10] 0.0473 µM | Potency [5] 26.6 µM | Potency [16] 3.35 µM
inactive: Potency [7] | Potency [8] | Potency [2] | Potency [9] | Potency [19] | Potency [3] | Potency [11] | Potency [12]

Brc1ccccc1-c1ccccc1
inactive: Potency [7] | Potency [8] | Potency [2] | Potency [13] | Potency [17] | Potency [10] | Potency [18] | Potency [12] | outcome [14] | Potency [5]

O=C1OC(OC(=O)c2cccnc2Nc2cccc(C(F)(F)F)c2)c2ccccc21 (stereo not given)
inactive: Potency [7] | Potency [8] | Potency [2] | Potency [13] | Potency [17] | Potency [9] | Potency [18] | Potency [11] | outcome [14] | Potency [15] | Potency [5] | Potency [16]

COc1ccccc1OCCNCC(O)COc1cccc2[nH]c3ccccc3c12 (stereo not given)
active: Potency [13] 26.6 µM | Potency [10] 21.1 µM | Potency [20] 7.5 µM | Potency [18] 29.8 µM | Potency [3] 9.44 µM | Potency [12] 11.9 µM
inactive: Potency [7] | Potency [8] | Potency [2] | Potency [19] | Potency [11] | Potency [4] | outcome [14]

CCCN(CCc1cccs1)[C@H]1CCc2c(O)cccc2C1
active: Potency [16] 29.8 µM
inactive: Potency [7] | Potency [8] | Potency [2] | Potency [13] | Potency [17] | Potency [9] | Potency [18] | Potency [11] | Potency [12] | Potency [4] | outcome [14] | Potency [15]

NCCCC(O)(P(=O)(O)O)P(=O)(O)O
inactive: Potency [7] | Potency [8] | Potency [2] | Potency [13] | Potency [17] | Potency [9] | Potency [10] | Potency [18] | Potency [3] | Potency [12] | outcome [14] | Potency [15] | Potency [5] | outcome [6] | Potency [16]

CN(C)CCCN1c2ccccc2CCc2ccccc21
active: Potency [10] 8.63 µM and 4.73 µM | Potency [18] 61.1 µM | Potency [3] 30.6 µM and 23.7 µM | Potency [12] 27.3 µM and 23.7 µM
inactive: Potency [8] | Potency [2] | Potency [13] | Potency [17] | Potency [9] | Potency [5]

Clc1cc(Cl)c(-c2c(Cl)c(Cl)cc(Cl)c2Cl)cc1Cl
inactive: Potency [8] | Potency [2] | Potency [13] | Potency [17] | Potency [9] | Potency [10] | Potency [19] | Potency [20] | Potency [18] | Potency [3] | Potency [11] | outcome [14] | Potency [15] | Potency [5] | outcome [6] | Potency [16]

C=C/C=C/C=C/CCCCC
inactive: activity change, negative = inhibition [8] -2.93% [at 19 µM] | activity change, negative = cytotoxicity [2] -0.499% [at 19 µM] | viability change, negative = cytotoxic [13] -4.32% [at 19 µM] | viability change, negative = cytotoxic [17] -2.58% [at 19 µM] | activity change [9] -0.134% [at 18.9 µM, stronger effect = higher value] | activity change, negative = inhibition [10] -23.5% [at 19 µM] | activation [19] -0.263% [at 19 µM] | activity, negative = inhibition [20] -14.6% [at 19 µM] | activity change, negative = cytotoxicity [3] -7.99% [at 19 µM] | activation [11] 5.43% [at 19 µM] | activity change, negative = cytotoxicity [12] 0.024% [at 19 µM] | activation [4] -1.21% [at 19 µM] | cAMP activity change [14] 0.413% [at 18.9 µM] | activity change, negative = inhibition [15] 1.23% [at 19 µM] | activity change, negative = cytotoxicity [5] -2.67% [at 19 µM] | activation [6] -1.1% [at 19 µM]

CNCC[C@H](Oc1cccc2ccccc12)c1cccs1
inactive: Potency [8] | Potency [2] | Potency [9] | outcome [14] | Potency [15] | Potency [5]
active: Potency [13] 26.6 µM | Potency [17] 33.5 µM | Potency [10] 2.37 µM | Potency [18] 29.8 µM | Potency [3] 16.8 µM | Potency [12] 13.3 µM

CCNc1nc(NC(C)CC)nc(OC)n1 (stereo not given)
active: Potency [10] 30.6 µM
inactive: Potency [8] | Potency [2] | Potency [13] | Potency [17] | Potency [9] | Potency [18] | Potency [3] | Potency [12] | outcome [14] | Potency [5] | outcome [6]

Clc1ccc(C(c2ccccc2Cl)C(Cl)Cl)cc1 (stereo not given)
active: Potency [20] 19.3 µM | Potency [3] 48.6 µM | Potency [16] 3.44 µM
inactive: Potency [8] | Potency [2] | Potency [13] | Potency [17] | Potency [9] | Potency [10] | Potency [19] | Potency [18] | Potency [12] | outcome [14] | Potency [5] | outcome [6]

Cc1ccc2ccc3cccc4ccc1c2c34
inactive: Potency [8] | Potency [2] | Potency [13] | Potency [17] | Potency [9] | Potency [10] | Potency [19] | Potency [20] | Potency [18] | Potency [12] | Potency [4] | outcome [14] | Potency [15]
active: Potency [3] 24.3 µM
